Test systems include DU-145 prostate; K-562 leukemia; MALME-3M melanoma; MDA-MB-231 breast; RXF 393 renal; SF-268 CNS; SF-295 CNS; SF-539 CNS; UACC-257 melanoma; M14 melanoma; HCT-15 colon; HT29 colon; SNB-75 CNS; SNB-19 CNS; U251 CNS; PC-3 prostate; SK-MEL-5 melanoma; UACC-62 melanoma; LOX IMVI melanoma; SK-MEL-28 melanoma.
Experiment in all cases: NCI-60 one-dose screen, 48 h (100 = growth as untreated, 0 = no growth, -100 = all killed)
What all share (conditions): 10 µM unless noted

About 83,000 compounds went through this panel and 20% of them were active in at least one assay; those are over-represented in the sample as a whole.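 Single-dose data. Exposure time 48 hours. Values below 10 considered active.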 Values without a mark were called inactive. Activity calls are given as the source filed them.

On to `CC1=C(C(=O)Nc2ccccc2)C(c2ccc3c(c2)OCO3)NC(=S)N1` (stereo not given), for which the growth is 111% in the assay on DU-145 prostate; 118% in the assay on K-562 leukemia; 100% with MALME-3M melanoma; 106% in the assay with MDA-MB-231 breast; 129% in the assay with RXF 393 renal; 106% with SF-268 CNS. The growth in the assay on SF-295 CNS was 105%; in the assay on SF-539 CNS, 102%; with UACC-257 melanoma, 107%; with M14 melanoma, 93%; with HCT-15 colon it was 101%; with HT29 colon, 109%. For the same molecule, the growth in the assay on SNB-75 CNS is 107%; with SNB-19 CNS it was 96.2%; in the assay with U251 CNS, 104%; with PC-3 prostate, 95.3%; with SK-MEL-5 melanoma it was 102%; with UACC-62 melanoma, 97.5%. For the same molecule, the growth with LOX IMVI melanoma was 96.2%; in the assay on SK-MEL-28 melanoma it was 112%.

For `Fc1cc(Nc2ccc3c(OCCCN4CCOCC4)cccc3n2)ccc1Cl`, the growth is 48.1% in the assay on DU-145 prostate; -34.8% (active) with K-562 leukemia; 21.4% in the assay with MALME-3M melanoma; -18.9% (active) in the assay with MDA-MB-231 breast; 1.26% (active) in the assay on RXF 393 renal; 48.5% in the assay with SF-268 CNS. Also, the growth in the assay with SF-295 CNS was -46.2% (active); in the assay with SF-539 CNS it was 15.7%; with UACC-257 melanoma, 75.9%; with M14 melanoma it was -31.1% (active); in the assay with HCT-15 colon it was -13.4% (active); with HT29 colon it was -49.3% (active). Further, the growth in the assay on SNB-75 CNS is 37.3%; in the assay on SNB-19 CNS, 17.8%; with U251 CNS, 14.4%; in the assay with PC-3 prostate, 30.6%; with SK-MEL-5 melanoma, 63.6%; in the assay on UACC-62 melanoma, -31.7% (active). In addition, the values for the growth with LOX IMVI melanoma and in the assay with SK-MEL-28 melanoma were -78.7% (active) and -35.8% (active), respectively.

With `C/C(=N\O)c1ccc(NC(=O)CSc2nnc(-c3cc(-c4ccc(S(N)(=O)=O)cc4)nc4ccccc34)n2-c2ccccc2)cc1`, the growth in the assay with DU-145 prostate is 80.3%; in the assay on K-562 leukemia it was 43%; with MALME-3M melanoma it was 80%; in the assay with MDA-MB-231 breast, 74.3%; in the assay on RXF 393 renal it was 83.9%; in the assay on SF-268 CNS, 60.3%. The growth in the assay with SF-295 CNS was 92.2%; in the assay with SF-539 CNS, 76.4%; with UACC-257 melanoma it was 87.3%; in the assay on M14 melanoma it was 74.4%; in the assay with HCT-15 colon, 81%; in the assay with HT29 colon, 66.2%. For the same molecule, the growth in the assay on SNB-75 CNS is 24.3%; in the assay with SNB-19 CNS, 66.9%; in the assay on U251 CNS, 62.5%; in the assay with PC-3 prostate, 63.6%; in the assay on SK-MEL-5 melanoma it was 54%; in the assay with UACC-62 melanoma it was 62.4%. Also, the results for the growth in the assay on LOX IMVI melanoma and in the assay on SK-MEL-28 melanoma were 37.7% and 84.4%, respectively.

In the case of `C=C1C(=O)O[C@H]2[C@H]1CC/C(COC(=O)c1cc3cc(Cl)ccc3[nH]1)=C\CC[C@@]1(C)O[C@@H]21`, the growth was -96.1% (active) in the assay on DU-145 prostate; -21.1% (active) in the assay on K-562 leukemia; -76.9% (active) in the assay with MALME-3M melanoma; -77.8% (active) in the assay on MDA-MB-231 breast; -88.7% (active) in the assay with RXF 393 renal; -88.3% (active) with SF-268 CNS. Further, the growth is 39.2% in the assay with SF-295 CNS; -90.4% (active) with SF-539 CNS; -76.3% (active) with UACC-257 melanoma; -56.9% (active) with M14 melanoma; -61.1% (active) with HCT-15 colon; -75.9% (active) in the assay on HT29 colon. In addition, the growth was -97.3% (active) in the assay on SNB-75 CNS; 12.6% with SNB-19 CNS; -88.8% (active) with U251 CNS; -56.3% (active) in the assay with PC-3 prostate; -88.6% (active) with SK-MEL-5 melanoma; -78.7% (active) in the assay on UACC-62 melanoma. The growth in the assay on LOX IMVI melanoma is -93.2% (active); in the assay on SK-MEL-28 melanoma it was -83.3% (active).

As to `COc1ccc2[nH]cc(-c3nc(-c4c[nH]c5c(Cl)nccc45)cs3)c2c1`, the growth is 32.6% with DU-145 prostate; 19.3% in the assay on K-562 leukemia; 65.8% in the assay on MALME-3M melanoma; 31.7% in the assay with MDA-MB-231 breast; 37.7% in the assay with RXF 393 renal; 73% in the assay with SF-268 CNS. Also, the growth is 11.9% in the assay on SF-295 CNS; 34.9% with SF-539 CNS; -48.3% (active) in the assay with UACC-257 melanoma; -26% (active) in the assay with M14 melanoma; -16.1% (active) in the assay with HCT-15 colon; 15.8% with HT29 colon. The growth was 54.1% in the assay with SNB-75 CNS; 63.9% in the assay on SNB-19 CNS; 17.5% with U251 CNS; 31% with PC-3 prostate; 55.6% in the assay with SK-MEL-5 melanoma; 52% with UACC-62 melanoma. Also, the growth with LOX IMVI melanoma was 13.2%; with SK-MEL-28 melanoma, 42%.

For the molecule `CN(CCC(=O)c1ccccc1)CCC(=O)c1ccccc1`, the growth with DU-145 prostate is 104%; in the assay with K-562 leukemia, 61.7%; in the assay with MALME-3M melanoma, 105%; in the assay on MDA-MB-231 breast it was 97.3%; in the assay with RXF 393 renal, 97.9%; in the assay on SF-268 CNS, 101%. The growth in the assay with SF-295 CNS was 108%; with SF-539 CNS, 88%; with UACC-257 melanoma it was 98.6%; with M14 melanoma it was 94.7%; in the assay on HCT-15 colon, 103%; in the assay on HT29 colon, 117%. Further, the growth in the assay with SNB-75 CNS was 90.4%; in the assay on SNB-19 CNS it was 93.1%; with U251 CNS, 98%; in the assay with PC-3 prostate, 95.5%; with SK-MEL-5 melanoma, 96.4%; in the assay with UACC-62 melanoma it was 77.9%. Besides, the growth in the assay with LOX IMVI melanoma is 75.6%; with SK-MEL-28 melanoma, 103%.

For `CCS/C(Nc1ccccc1)=C(\C#N)C(=O)Nc1ccc(OC)cc1`, the growth in the assay on DU-145 prostate was 33.8%; in the assay on K-562 leukemia, 7.34% (active); in the assay with MALME-3M melanoma it was 55.6%; in the assay on MDA-MB-231 breast it was 44.5%; in the assay on RXF 393 renal, 39.5%; in the assay on SF-268 CNS, 39.1%. In addition, the growth in the assay on SF-295 CNS was 32.6%; in the assay on SF-539 CNS, 29.1%; in the assay on UACC-257 melanoma it was 58.4%; in the assay on M14 melanoma it was 15.2%; with HCT-15 colon, 16.9%; in the assay with HT29 colon, 6.46% (active). The growth was 18.2% with SNB-75 CNS; 23.1% with SNB-19 CNS; 16.6% in the assay on U251 CNS; 47.9% in the assay with PC-3 prostate; 17.8% in the assay on SK-MEL-5 melanoma; 27.2% in the assay on UACC-62 melanoma. The growth in the assay with LOX IMVI melanoma is 36.6%; in the assay with SK-MEL-28 melanoma, 58.9%.

For the origin of these results see PubChem BioAssay (NCI).
